From PubChem
Shiga toxin inh = Shiga toxin inhibition; Vero cells, Shiga toxin protein synthesis inhibition reporter; inhibition, % at 38.7 µM; actives 9.2% (n = 290,000); in the data active = inhibition mostly above about 28%, no sharp cut-off; inactive = mostly below about 43%
CHX counter = counter-screen hit for Shiga toxin inhibitors, cycloheximide | cell reporter, cycloheximide protein synthesis inhibition counterscreen | max response, % | actives 12% (n = 300,000) | AID 2314; in the data active = max response mostly above about 13%, no sharp cut-off; inactive = mostly below about 14%; also: read at 38.3 µM for the half of the compounds with a filed dose
NS1 inh = influenza NS1 inhibition. Potency, µM (series often up to 46.1 µM). actives 0.4% (n = 270,000). AID 2326; calls by dose curve; also: actives are rising curves; nearly all actives have a fitted effect of over 50% in size
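Growth recovery, yeast-based: influenza A NS1 expressed in S. cerevisiae causes slow growth, and suppressors are detected by OD600. The parent strain without NS1 is used as positive control.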
Pf growth 96h = P. falciparum growth inhibition at 96 hour, primary screen for plastid delayed-death inhibitors | P. falciparum luciferase reporter growth, 96 h | actives 6.9% (n = 320,000) | Potency, µM (doses to about 28.7 µM), most hits filed as inhibitors
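Luminescence readout: decreased luciferase signal marks inhibited growth of reporter-expressing P. falciparum in infected red cells (2% hematocrit, 0.05% parasitemia final), exposed to compound two generations (96 h, 37 C, 5% CO2).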
Pf growth 48h = inhibits P. falciparum growth in the first generation, 48 h. P. falciparum luciferase growth in erythrocytes, 48 h. Potency, µM (top dose mostly 28.7 µM), most hits filed as inhibitors. actives 5.9% (n = 310,000). AID 504832
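Parasite viability was followed by luminescence of a genomically integrated firefly luciferase. Cultures held 0.1% parasitemia at 2% hematocrit (final), incubated under 5% CO2 at 37 C.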
Of the large screens only hits and unclear results are named; the others gave an inactive call. A selection: hits, their analogues and other compounds. The true share with any hit is near 21%. Unless noted, calls follow the shape of the dose curve; as a rule, active = well fitted inhibition curve with a large enough effect; inconclusive = small, poorly fitted or top-dose-only effect, or another doubt; inactive = no such curve, though single readings can be large or run the other way.

CCn1c(=O)cc(SCC(=O)N2CCN(C(=O)c3ccco3)CC2)c2ccccc21	Pf growth 96h 5.9µM
CCN(CC)S(=O)(=O)c1ccc(C(=O)Oc2ccc3c(c2)OCO3)cc1	Pf growth 96h 3.3µM
C#CC1(O)C=CC2C3CCC4=CC(=O)CCC4C3CCC21CC (stereo not given)	Pf growth 96h 8.5µM, Pf growth 48h inconclusive
CN(C)c1cccc(C(=O)Nc2nnc(Cc3ccccc3)s2)c1	Shiga toxin inh 96, CHX counter 26
CCN(CC)S(=O)(=O)c1ccc(C(=O)NCc2ccc3c(c2)OCO3)cc1	Pf growth 96h inconclusive (no result: NS1 inh)
Cc1ccc(SCC(=O)OCC(=O)N(CCC#N)c2ccccc2)cc1C	none (no result: Shiga toxin inh, CHX counter, NS1 inh)
COc1ccc(NC(=O)c2cccc(NC3=NC4CS(=O)(=O)CC4S3)c2)cc1Cl (stereo not given)	none
CCc1ccc(C(=O)NNC(=O)CN2C(=O)NC(CC)(c3ccccc3)C2=O)cc1 (stereo not given)	none (no result: Shiga toxin inh, CHX counter, NS1 inh)
Cc1cc(NC(=O)CCl)nn1C	Pf growth 96h 10.4µM, Pf growth 48h inconclusive
COc1ccc(-c2coc3cc(OC(=O)N4CCOCC4)ccc3c2=O)cc1	Shiga toxin inh 31, CHX counter 26, Pf growth 96h inconclusive
COc1ccc(Cc2nnc(NC(=O)C3CC(=O)N(c4ccccc4)C3)s2)cc1OC (stereo not given)	Pf growth 96h 2.9µM
Cc1ccc2nc(N3C(=O)C(O)=C(C(=O)c4ccc(C)o4)C3c3ccco3)sc2c1 (stereo not given)	Pf growth 96h 6.7µM (no result: Shiga toxin inh, CHX counter, NS1 inh)
COc1ccc(C(=O)NCCSc2ccccc2)cc1	Shiga toxin inh 21, CHX counter 46, Pf growth 96h inconclusive
CCn1c2ccccc2c2cc(CN3CCN(C(=O)c4ccco4)CC3)ccc21	Pf growth 96h 8.3µM, Pf growth 48h inconclusive
CCOc1ccc2nc(NC(=O)C3=NN(c4ccccc4)C(=O)CC3)sc2c1	CHX counter 30
Cc1ccccc1OCC(O)CN (stereo not given)	none (no result: Pf growth 96h)
Cc1ccc(S(=O)(=O)N2CCN(c3nc(CN4CCCC4)nc4sc(C)c(C)c34)CC2)cc1	Pf growth 96h inconclusive, Pf growth 48h 4.7µM (no result: Shiga toxin inh, CHX counter, NS1 inh)
CCOC(=O)Nc1nc(-c2ccccc2)c(C)s1	none (no result: Shiga toxin inh, CHX counter, Pf growth 96h, Pf growth 48h)
CCC(C)C(N)C(=O)NC(CC(N)=O)C(=O)NC(CC(C)C)C(=O)NC(CCCCN)C(=O)NC(C)C(=O)NC(CC(C)C)C(=O)NC(C)C(=O)NC(C)C(=O)NC(CC(C)C)C(=O)NC(C)C(=O)NC(CCCCN)C(=O)NC(CCCCN)C(=O)NC(C(=O)NC(CC(C)C)C(N)=O)C(C)CC (stereo not given)	none (no result: NS1 inh, Pf growth 96h, Pf growth 48h)
Cc1cccc(/C(N)=N/OC(=O)CCC2CCCCC2)c1	Pf growth 96h inconclusive
CCOC(=O)c1c(-c2ccccc2)csc1NC(=O)CSc1nc(C)cc(C)n1	Pf growth 96h inconclusive, Pf growth 48h 13µM
c1ccc2c(c1)nc1n2C2(N3CCOCC3)CCCC2C1N1CCOCC1 (stereo not given)	CHX counter 10
COc1ccc2cc3cc(C(=O)NCc4ccccn4)oc3nc2c1	Pf growth 48h 6.6µM
CC1=NC(=O)C(N=Nc2cccc(C(=O)O)c2)N1c1ccccc1 (stereo not given)	Shiga toxin inh 104, CHX counter 35 (no result: Pf growth 96h)
CN(C)S(=O)(=O)c1cccc(NC(=O)c2ccc3c(c2)OCCO3)c1	none (no result: Shiga toxin inh, CHX counter, NS1 inh)
O=C1c2ccccc2S(=O)(=O)N1CCOc1ccccc1	CHX counter 35
O=C(c1ccco1)N1CCN(Cc2ccccc2F)CC1	none
CCOc1ccccc1C(=O)N(CN1CCCC1=O)c1cccc(Cl)c1	none
CCOC(=O)c1sc(=NC(=O)CCSc2ccccc2)n(C)c1C	CHX counter 17
CCCCN(CC)C(=O)c1cc2cc3ccc(OC)cc3nc2o1	Shiga toxin inh 80, CHX counter 27, Pf growth 96h 5.2µM, Pf growth 48h 12µM
COc1ccc(Cc2nnc(NC(=O)c3ccccc3F)s2)cc1	Shiga toxin inh 85, CHX counter 20
CCN(C(=O)COC(=O)CNC(=O)C1CCCCC1)c1ccccc1	none (no result: Shiga toxin inh, CHX counter, NS1 inh)
CCN(CC(=O)NCc1ccc(F)cc1)C(=O)/C=C/c1ccco1	none (no result: NS1 inh)
Cc1cc(C(=O)COc2ccc(Cl)cc2Br)c(C)n1C	CHX counter 21.6
CC(Nc1c([N+](=O)[O-])c(=O)oc2ccccc12)c1ccccc1 (stereo not given)	none
Cc1nc(-c2c(C(F)(F)F)noc2-c2ccc(O)cc2O)cs1	Pf growth 96h inconclusive
COc1cc2c(cc1OC)C(C(=O)N(C)Cc1ccccc1)C(c1cccnc1)N(C)C2=O (stereo not given)	Pf growth 96h 3.7µM (no result: NS1 inh)
COc1ccc(CNC(=O)CCNS(=O)(=O)c2ccc3c(c2)oc(=O)n3C)cc1	Pf growth 96h 12µM
COc1ccccc1N1C(=O)NC(=O)/C(=C/c2ccc3c4c(cccc24)CC3)C1=O	CHX counter 17.5, NS1 inh inconclusive
CCN1C(=O)C2C(c3ccc(O)c(OC)c3)NC(C)(C(=O)OC)C2C1=O (stereo not given)	none
CCC(CC)C(=O)Nc1cccc(C(=O)Nc2ccc(S(N)(=O)=O)cc2)c1	none
CN1CCN(Cc2nnc(-c3ccccc3)o2)CC1	none
c1ccc(Cn2cc(CNc3ccccc3)nn2)cc1	none
Cc1oc(C(=O)Nc2ccc(O)cc2)cc1COc1ccccc1	Shiga toxin inh 38, CHX counter 16 (no result: Pf growth 96h)
CCN1C(=NCc2ccccc2)N[C@@H](c2ccccc2)[C@H](C(=O)OC)[C@H]1C	Pf growth 96h inconclusive, Pf growth 48h inconclusive
CCOC(=O)c1nc(C)sc1-c1ccnn1S(=O)(=O)c1ccccc1C(F)(F)F	none
CCOc1ccc(-c2c(C(=O)N/N=C/c3ccc(Cl)cc3)nnn2-c2nonc2N)cc1	Pf growth 96h inconclusive, Pf growth 48h 9.3µM
Cc1nc2c(C)cccc2cc1C(=O)N/N=C/c1ccc(N(C)C)cc1	none (no result: Pf growth 96h)
CCN(CC)S(=O)(=O)c1ccc(S(=O)(=O)Nc2ccc3c(c2)oc2ccccc23)cc1	none (no result: Pf growth 96h)
O=C1CSc2ccc(S(=O)(=O)N3CCN(c4ccccc4F)CC3)cc2N1	Pf growth 96h 13µM, Pf growth 48h inconclusive
CNC(=O)COC(=O)/C=C/c1c(C)nn(-c2ccccc2)c1C	none
S=C(Nc1ccc2c(c1)OCO2)Nc1ccc2c(c1)OCO2	Shiga toxin inh 66, CHX counter 55
COc1ccc(/C=N/NC(=O)C2(C)NC(C)(C)Cc3ccccc32)cc1 (stereo not given)	none
CCOC(=O)c1sc(=NC(=O)c2ccc(C)cc2)n(C)c1C	Shiga toxin inh 71, CHX counter 52 (no result: NS1 inh)
CCN(CC(=O)Nc1ccc2c(c1)OCCO2)C(=O)c1ccc(S(=O)(=O)N(C)C)cc1	none (no result: Shiga toxin inh, CHX counter, NS1 inh)
COc1ccc(C(=O)NN2CCCCC2)cc1OC	none
